# Bioassay records (PubChem)
# A selection: hits, their analogues and other compounds. The true share with any hit is near 0.5%.
# phage Ecoli inh: E. coli growth loss with phage present. growth absorbance. inhibition, % at 11.9 µM. 0.26% of 360,000 active. AID 651602; in the data active means inhibition above about 11%
# AddAB inh: less growth of phage-infected E. coli with AddAB. E. coli expressing H. pylori AddAB, absorbance growth. inhibition, % at 11.9 µM. 0.29% of 330,000 active. AID 435030; in the data active means inhibition above about 12%;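 further: 0% = vehicle wells of infected cells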
# E coli growth-1: inhibitors of Escherichia coli growth. AID 1053175. OD600 absorbance (no concentration beside the values). OD600, 23 h; active compounds read low. 0.21% of 330,000 active;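 active means OD600 absorbance below the run mean of sample wells minus 3.6 SD, in any replicate, cut at about 0.56 in these data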
# E coli growth-2: bacterial growth inhibition, counter-screen for AddAB inhibitors; inhibition, % at 11.9 µM; E. coli V3065 growth, OD600 absorbance, 18 h; 0.27% of 330,000 active;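 active means inhibition above the campaign's mean inhibition across all tested compounds plus 3 SD, cut at about 9.9% in these data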;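 further: uninfected addAB+ strain grown without phage in ampicillin broth; 0% = DMSO wells and 100% = ciprofloxacin 0.95 µg/ml wells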
# Tat export inh: blocks Tat-dependent protein export in E. coli | AID 488895 | inhibition, % at 10 µM | 0.036% of 340,000 active | E. coli MC4100 TorA-mCherry Tat export, fluorescence;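 active means mean replicate inhibition at least 50% and at least half of replicates individually reaching 50%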;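 further: exported cargo escapes ClpAP degradation while cytoplasmic cargo is degraded and loses fluorescence; 0% = median of neutral control wells and 100% = median of NaSCN control wells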
# AddAB conf: confirmation screen: growth loss of phage-infected E. coli expressing H. pylori AddAB; shares compounds with AddAB inh; E. coli V3065 expressing H. pylori AddAB, T4 phage, OD; T4 phage with gene 2 nonsense mutations; inhibition, % at 11.9 µM; 64% of 880 active;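 active means mean inhibition above a set limit taken from the earlier primary screen, cut at about 13% in these data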;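 further: higher means less bacterial growth since AddAB block lets phage replicate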
# RecBCD counter: counter-screen: growth loss of RecBCD+ E. coli with mutant T4 phage. shares compounds with AddAB inh. E. coli V66 + mutant T4 phage, OD growth. inhibition, % at 11.9 µM. 73% of 880 active;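 active means mean inhibition above the mean of solvent-only control wells plus 3 SD, cut at about 4% in these data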;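 further: optical density read after an 18 h incubation at 37 °C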
# bact viab count: counter-screen: bacterial growth inhibition; shares compounds with AddAB inh; inhibition, % at 11.9 µM; bacterial viability, absorbance (AddAB counterscreen); AID 488956; 35% of 880 active; in the data active means inhibition above about 25%
# Active calls of the source: *; . = no result shown.
SMILES,phage Ecoli inh,AddAB inh,E coli growth-1,E coli growth-2,Tat export inh,AddAB conf,RecBCD counter,bact viab count
CC(=O)Nc1ccc(C=NNC(=O)CCN2CCN(c3ccccc3)CC2)cc1,.,.,0.67,.,.,.,.,.
CC(=O)Nc1ccc(C(=O)OCC(=O)Nc2c(F)cccc2F)cc1,-1,90*,0.72,74*,2,-1,0,-4
CCOC(=O)N1CCN(c2cc(=O)n(-c3ccc(C)cc3)c(=O)[nH]2)CC1,2,97*,0.79,22*,3,-2,0,-3
CSc1nc(N)nc2c1ncn2CC(=O)Nc1ccc(C)c(C)c1,9,15*,0.63,12*,15,13*,11*,7
OCCC1CC(O)C(O)[C@]2(CCc3ccccc3CO2)O1 (stereo partly drawn),.,.,0.7,.,.,.,.,.
Cc1ccc(NC=C(C#N)c2ccsc2)cc1,.,.,0.65,.,.,.,.,.
COC(=O)CC1C(C(=O)OC)ON2OC(C(=O)OC)C(C(=O)OC)C12 (stereo not drawn),4,0,0.69,-2,1,.,.,.
O=[N+]([O-])c1cnc(Sc2ccncn2)s1,10,81*,0.43*,12*,-13,98*,8.7*,35*
Cc1ccc(NCC(=O)N/N=C\c2ccc([N+](=O)[O-])o2)cc1,7,8,.,4,-6,.,.,.
CCCC(=O)NC(c1cccs1)c1cc([N+](=O)[O-])c2cccnc2c1O (stereo not drawn),3,5,0.66,-1,-7,.,.,.
Oc1[nH]c2ccccc2c1N=Nc1ccccn1,1,.,.,.,7,.,.,.
O=C(COc1ccccc1)NN=Cc1ccc([N+](=O)[O-])o1,.,.,0.55,.,.,.,.,.
COc1cc(NC(=O)c2ccc([N+](=O)[O-])o2)ccc1NC(=O)c1ccco1,8,16*,0.69,12*,-3,74*,6.7*,22
CCn1cc(C(=O)OCC(=O)c2cc(C)n(-c3cccc(C(F)(F)F)c3)c2C)c(=O)c2ccc(C)nc21,6,2,0.72,-2,16,.,.,.
O=C(CNc1cccc2ccccc12)N/N=C/c1ccc([N+](=O)[O-])o1,3,14*,.,3,-21,35*,3,6
COc1ccc(-c2nc(C(N)=O)c3[nH]c(=O)n(-c4ccccc4OC)c3n2)c(OC)c1,-1,43*,0.77,18*,3,-2,-2,-4
CCn1cc(C(=O)NCc2ccncc2)c(=O)c2cc(F)c(N3CCN(C(=O)c4ccco4)CC3)cc21,3,98*,0.071*,92*,.,99*,8.0*,88*
O=C1C2C(c3ccc(F)cc3)N3C(=O)N(c4cccc(Br)c4)C(=O)[C@@]3(Cc3ccc(Cl)cc3)C2C(=O)N1C1CCCCC1 (stereo partly drawn),.,.,0.7,.,.,.,.,.
C/C(=N\Nc1nc2ccccc2[nH]1)c1ccccn1,27*,27*,.,27*,-8,25*,14*,9
O=C1c2ccccc2NC(c2ccc(-c3cccs3)o2)N1O (stereo not drawn),9,5,0.69,6,-10,.,.,.
CCOc1ccc(S(=O)(=O)n2cc(F)c(=O)[nH]c2=O)cc1[N+](=O)[O-],10,24*,0.73,17*,-1,11,2,7
Cc1nnsc1C(=O)NNc1ccc(Cl)cc1,0,0,0.67,0,3,.,.,.
CCC(=O)NC(c1ccc(C)cc1)c1cc(Cl)c2cccnc2c1O (stereo not drawn),.,21*,.,25*,-11,16*,17*,14
Cc1ccc(OCC(=O)N2CCc3ccccc32)c([N+](=O)[O-])n1,8,24*,0.67,19*,4,46*,5.4*,43*
CC1CN(C(C)CO)C(=O)c2cccc(NS(=O)(=O)c3ccc(F)cc3)c2OC1CN(C)S(=O)(=O)c1ccccc1 (stereo not drawn),.,.,0.71,.,.,.,.,.
SMILES,phage Ecoli inh,AddAB inh,E coli growth-1,E coli growth-2,Tat export inh,AddAB conf,RecBCD counter,bact viab count
CC1(C(=O)N/N=C/c2ccccc2)CC1(Br)Br (stereo not drawn),-3,97*,.,97*,2,-2,0,-4
N/C(=N/OC(=O)c1ccccc1Cl)c1ncc([N+](=O)[O-])s1,3,14*,.,10*,-11,37*,3,9
COC(=O)C1=C(C(=O)OC)[N+]2=C3N(C(=O)NC2(C)C)C(CO)C[C@@]32c3ccccc3N(Cc3ccccc3)C12 (stereo partly drawn),.,.,0.7,.,.,.,.,.
Cc1ccc(C2=NS(=O)(=O)N(C)C(C(=O)NCc3ccco3)=C2)cc1,3,26*,0.72,6,-10,-2,1,-1
Cn1c(=O)c2c(nc(CN3CCC(C(N)=O)CC3)n2Cc2c(F)cccc2Cl)n(C)c1=O,3,-1,0.72,-4,-6,.,.,.
O=C(/C=C/c1ccccc1Cl)c1ccc(O)cc1,-2,1,0.61,-1,9,.,.,.
c1ccc(-c2cccc(-c3ccccn3)n2)nc1,.,34*,0.54,35*,-10,46*,36*,30*
CC1CN(C(C)CO)C(=O)Cc2cc(NS(=O)(=O)c3ccccc3)ccc2OC1CN(C)Cc1ccc(-c2ccccc2)cc1 (stereo not drawn),.,.,0.73,.,.,.,.,.
CCCCC1CN=C(N)N1CC(C)(C)C (stereo not drawn),.,.,0.67,.,.,.,.,.
CCOC(=O)c1[nH]c2ccccc2c1NC(C)=O,6,-3,0.73,-3,-6,.,.,.
CC(Sc1ccsc1[N+](=O)[O-])C(=O)NCc1ccco1 (stereo not drawn),6,14*,0.69,7,-4,23*,2,11
CC(=O)C(C(=N)N1CCN(C(c2ccccc2)c2ccccc2)CC1)=C(C)O,.,.,0.68,.,.,.,.,.
O=C1C=C(O)c2c(O)cc(O)c(O)c2C1=O,10,13*,0.77,9,22,14*,9.8*,14
COc1cccc(Cn2nnc(C(=O)NCc3ccc(F)cc3)c2N)c1,4,21*,0.74,9,-4,1,0,-4
COC(=O)c1sc2ccccc2c1C(=O)OC,2,.,0.67,.,-8,.,.,.
Cc1ccc(OCC(=O)NN=Cc2cn(Cc3ccccc3)c3ccccc23)cc1C,.,.,0.73,.,.,.,.,.
FC(F)(F)c1nnc(Nc2ccc(Cl)cc2)s1,7,6,0.52,5,-6,.,.,.
Cc1ccc(S(=O)(=O)N2CCC(C(=O)OCc3ccccc3)CC2)cc1C,-1,21*,0.63,8,10,-5,-1,-4
CC(=O)OCC1=C(C(=O)O)N2C(=O)C(NC(=O)c3ccc(F)cc3)C2SC1 (stereo not drawn),2,0,0.68,0,-3,.,.,.
